Values joined by “and” are separate entries in the source; they are usually repeats but may differ in a detail not shown here. Equal values may be shown once. Active and inactive are the calls of the source. The call rests on the fitted dose curve; in most records, active means well fitted activation curve with a large enough effect; inconclusive means small, poorly fitted or top-dose-only effect; inactive means no such curve, though single readings can be large or run the other way.
biological target: Cytochrome P450 3A4 (Homo sapiens) (UniProt P08684); test: qHTS Assay for Activators of Cytochrome P450 3A4 (AID 885); settings: recombinant CYP3A4, Luciferin-PPXE luminescence, 60 min; series mostly up to 57.1 µM; activity change, positive = activation: at the top concentration; further: nearly all actives have a fitted effect of over 65% in size
Sequence (P08684 whole entry, looked up): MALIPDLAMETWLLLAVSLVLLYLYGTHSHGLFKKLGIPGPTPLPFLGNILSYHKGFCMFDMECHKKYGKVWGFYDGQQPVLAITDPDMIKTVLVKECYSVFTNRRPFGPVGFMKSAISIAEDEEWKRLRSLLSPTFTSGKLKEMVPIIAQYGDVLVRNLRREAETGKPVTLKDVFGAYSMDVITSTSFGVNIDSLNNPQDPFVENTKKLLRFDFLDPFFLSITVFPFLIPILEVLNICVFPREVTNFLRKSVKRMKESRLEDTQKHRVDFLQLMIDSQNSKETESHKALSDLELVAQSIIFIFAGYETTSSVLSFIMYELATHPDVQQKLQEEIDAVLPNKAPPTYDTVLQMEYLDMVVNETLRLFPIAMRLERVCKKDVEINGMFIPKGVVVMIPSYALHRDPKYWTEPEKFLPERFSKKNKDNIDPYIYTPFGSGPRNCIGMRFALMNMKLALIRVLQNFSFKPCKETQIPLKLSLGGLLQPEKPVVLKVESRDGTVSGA
How it was run: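 Signal was normalized against complete inhibition by 57 uM ketoconazole. The reaction used 20nM CYP3A4 with 25uM Luciferin-PPXE, 10-min compound preincubation and a 60-min NADPH-supported step at RT.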

Activity change, positive = activation, inactive:
CC(=O)OC[C@@H]1O[C@H](C/C=N\O[C@@H](C)c2cn([C@H](CO)Cc3ccccc3)nn2)C=C[C@@H]1OC(C)=O -51.6% [at 11.4 µM] and -34% [at 11.4 µM]
FC(F)(F)c1ccc(CN2C[C@@H]3C(c4ccccc4)C4(c5ccccc5)CC3(C4)[C@H]2c2ccccc2)cc1 (some centres undefined) -53.9%
FC(F)(F)c1ccc(CN2C[C@@H]3C(c4ccc(Cl)nc4)C4(c5ccccc5)CC3(C4)[C@H]2c2ccccc2)cc1 (some centres undefined) -45.7%
CC(=O)N1CC=CC1(CC(C)C)C(=O)NCC1CC1 (centres undefined) -31.9%
COC(=O)NC(/C(C(=O)OC)=C(\C)NCc1ccccc1)c1cccs1 (centres undefined) -35.9% [at 11.4 µM]
Cn1c(N)c(C(=O)COC(=O)c2cc(C3CC3)nc3ccccc23)c(=O)n(C)c1=O -48.2%
C#CCCCO/N=C1/C[C@@H](O)[C@@H](O)[C@@H]2[C@@H]3C(=O)N(CCC(=O)OCC)C(=O)[C@H]3CC[C@H]12 -51% [at 11.4 µM]
COC(=O)C/C=C\[C@@H](C)[C@@H](/C=N\O[C@@H](C)CN1CCCc2nc(C)c(C)cc21)OC -59.1% [at 11.4 µM]
N#Cc1ccc(C23CC4(C2)[C@H](CN(CC2CCCCC2)[C@@H]4c2ccccc2)C3c2ccc(Cl)nc2)cc1 (some centres undefined) -51%
COC(=O)[C@@H]1C[C@@]2(O)[C@H](O)[C@H](O)[C@H](O)C[C@H]2N1Cc1c(F)cccc1Cl -36.9%
N#CCC(=O)NC(=O)NCC1CC1 -36.4%
COC(=O)[C@@H]1C[C@H]2CC[C@H](O)C[C@H]2N1Cc1ccc(C(F)(F)F)cc1 -52.4%
Cc1cc2c(nc1C)CCCN2C[C@H](C)O/N=C1/[C@H]2O[C@@H]2[C@@H](O)[C@H]2[C@H]1CCn1c(=O)n(-c3ccccc3)c(=O)n12 -35.6% [at 11.4 µM]
COC(=O)[C@@H]1C[C@@]2(O)[C@H](O)[C@H](O)[C@H](O)C[C@H]2N1Cc1cc(OC)cc(OC)c1 -39.3%
COc1ccc(COC(=O)N/N=C2/C[C@@H](O)[C@@H](O)[C@@H]3[C@H]4C(=O)N(c5ccc(F)cc5F)C(=O)[C@@H]4CC[C@@H]23)cc1 -42.8% [at 11.4 µM]
CO[C@H]1COC(=O)[C@H]2CCCN2C(=O)C/C=C\[C@@H](C)[C@H](OC)COC(=O)[C@@H](OCc2ccccc2)/C=C\[C@@H]1C -30.9% [at 11.4 µM]
CC(=O)O[C@H]1C2=CO[C@H](C)[C@H]3[C@H]4C5=C([C@H](O)[C@H]6O[C@@H]6C5=O)[C@H](O[C@H]4C)[C@@]23C(=O)[C@H]2O[C@@H]21 -42.7% [at 11.4 µM]
CCC1=C2CC[C@H]3C(=O)NC(=O)[C@H]3[C@H]2[C@@]2(Cc3ccccc3)C(=NCC(=O)OC)OC(=O)N2C1=O -56.7%
COC(=O)c1ccc(C23CC4(C2)[C@H](CN(Cc2ccc(C(F)(F)F)cc2)[C@@H]4c2ccccc2)C3c2ccccc2)cc1 (some centres undefined) -48.5%
CO[C@H]1COC(=O)CCC[C@@H](C)[C@H](OC)COC(=O)[C@H]2CCCN2C(=O)C/C=C\[C@@H]1C -30.7% [at 11.4 µM]
C[C@H]1CC[C@H]2C(=O)N3[C@H](c4ccc(Br)cc4)[C@@H](C)CC[C@H]3C(=O)N2[C@@H]1c1ccc(Br)cc1 -43.1% [at 11.4 µM]
CO[C@@H]1COC(=O)C/C=C\[C@@H](C)COC(=O)[C@H](Cc2ccccc2)NC(=O)C/C=C\[C@H]1C -39.1% [at 11.4 µM]
O=C(O)c1sccc1S(=O)(=O)Nc1ccc(Cl)cc1 -30.3%
COC(=O)c1ccc(C23CC4(C2)[C@H](CN(C)[C@@H]4c2ccccc2)C3c2ccccc2)cc1 (some centres undefined) -59.7%
COC(=O)[C@@H]1C[C@@]2(O)[C@H](O)[C@H](O)[C@H](O)C[C@H]2N1Cc1ccc(N2CCN(C)CC2)cc1 -46%
COC(=O)c1ccc(C23CC4(C2)[C@H](CN(C)[C@@H]4c2ccccc2)C3c2ccc(Cl)nc2)cc1 (some centres undefined) -50%
COC(=O)[C@@H]1C[C@@]2(O)[C@@H](O)[C@@H](O)[C@@H](O)C[C@H]2N1Cc1cc(F)ccc1F -30.5%
CC(C)[C@@H](OCc1ccccc1)[C@H](C)/C=N\O[C@@H](C)c1cn([C@H](CO)Cc2ccccc2)nn1 -36% [at 11.4 µM] and -44.1% [at 11.4 µM]
COC(=O)NC(/C(C(=O)OC)=C(\C)NCc1ccccc1)c1ccccc1 (centres undefined) -30.2% [at 11.4 µM]
Cn1c(=O)cc(N)n(Cc2ccccc2)c1=O -51.2%
COC(=O)[C@@H]1C[C@H]2CC[C@H](O)C[C@H]2N1Cc1ccc(C)s1 -34.9%
CO[C@H]1COC(=O)[C@H](C)COC(=O)[C@@H](Cc2ccccc2)NC(=O)C/C=C\[C@H]1C -39.6% [at 11.4 µM]
CO[C@H]1COC(=O)[C@@H](C)COC(=O)[C@@H](COCc2ccccc2)NC(=O)C/C=C\[C@H]1C -40.1% [at 11.4 µM]
COC(=O)N1C2(C=CC1(C)C(=O)NCc1ccc(N(C)C)cc1)CCCCC2 (centres undefined) -54.6%
COc1cc(/C=C/C(=O)c2cccs2)cc(OC)c1OC -48.8%
COC(=O)c1cccc(C23CC4(C2)[C@H](CN(Cc2ccc(C(F)(F)F)cc2)[C@@H]4c2ccccc2)C3c2ccc(Cl)nc2)c1 (some centres undefined) -32.7%
COC(=O)[C@@H]1CC[C@H](C)[C@@H](c2ccc(C)cc2)N1C(=O)c1ccc(/C=N\O[C@@H](C)c2cn([C@H]3COC[C@H]3O)nn2)cc1 -43.4% [at 11.4 µM]
CO[C@@H]1/C=C\CC(=O)N[C@@H](C)C(=O)OC[C@@H](OC)[C@H](C)/C=C\CC(=O)OC[C@H]1C -36.7% [at 11.4 µM]
CC(C)=NO[C@@H](C)c1cc(-c2c(C)cc(C)cc2C)no1 -45% [at 11.4 µM]

From PubChem BioAssay (NCATS)
